In all, about 68,000 sequences were measured (“fluorescence intensity (a.u.)”: median about 9,100, highest 2% from about 16,000 on). The entries come from a sample that favours the highest values as a whole.
molecular target: OsWRKY34 (Oryza sativa, UniProt Q0JBA9 1-250); assay: protein-binding microarray (RPBM); PBS, 2% BSA, 51.3 ng/ul salmon testes DNA, 50 uM zinc acetate, 200 nM TF, 25 C, 1 h; high values mean tight binding; conditions: protein: recombinant; tags: N-terminal polyhistidine and DsRed monomer fusion (pET32a); label: CyDye5-dUTP incorporated in the synthesized complementary strand; 3' TTTTT single-stranded linker to array surface; dsDNA, one strand shown
Summary of the method: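 Ni–NTA purification followed expression in E. coli BL21-CodonPlus of transcription factors fused N-terminally to a polyhistidine tag and DsRed. At 200 nM in PBS with 2% BSA, salmon testes DNA and 50 µM zinc acetate, the protein was incubated for 1 h at 25 °C with a custom Agilent array that had been primer-extended with Cy5-dUTP and blocked with 2% BSA. After washing, the array was read on an Axon 4000B scanner. The binding signal is per-feature fluorescence intensity in arbitrary units.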

OsWRKY34, sequence (Q0JBA9 entry or part of it): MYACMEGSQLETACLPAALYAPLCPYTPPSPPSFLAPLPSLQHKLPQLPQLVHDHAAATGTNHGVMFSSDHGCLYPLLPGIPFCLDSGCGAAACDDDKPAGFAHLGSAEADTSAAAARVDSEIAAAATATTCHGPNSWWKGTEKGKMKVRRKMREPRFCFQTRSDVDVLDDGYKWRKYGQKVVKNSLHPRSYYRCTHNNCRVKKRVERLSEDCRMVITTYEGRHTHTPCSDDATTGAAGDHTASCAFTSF

Sequence	binding signal
GTCCTGCTACGCATACTCTCCCCTCTGACTCTTTGCGCCACGGAGTCACCTAGTGCAG	8250 fluorescence intensity (a.u.)
CGAATGGTCAAACATATGAGAAAAAGTCAACGATGTCATCCGGAGTCACCTAGTGCAG	13900 fluorescence intensity (a.u.)
TCGGATACGAGTTTGATTCTCATCCTCCTTCATTTATATTCGGAGTCACCTAGTGCAG	8320 fluorescence intensity (a.u.)
AAAAACTGGGCCAGCTTTTTGTTTTTTTTACCACCCACAGCGGAGTCACCTAGTGCAG	9010 fluorescence intensity (a.u.)
TTTGATTTTGGTCAAAGTCAAACTACTCTAAGTTTGACTACGGAGTCACCTAGTGCAG	13400 fluorescence intensity (a.u.)
TTTATAGATGGGGAAGGGGTGGCAACTAGAGACGCGACGGCGGAGTCACCTAGTGCAG	9070 fluorescence intensity (a.u.)
TTGATGGGTTTTGGGTTTTTGTGCTGCTCCTTTTTCGTAACGGAGTCACCTAGTGCAG	19800 fluorescence intensity (a.u.)
CATATGTATGAGGGTATCTTTGTTTTGGCTTTGGTCCCTTCGGAGTCACCTAGTGCAG	10200 fluorescence intensity (a.u.)
CATCTGCACGCATATATATCTGTAAACTCAGCGCGTTTTTCGGAGTCACCTAGTGCAG	8100 fluorescence intensity (a.u.)
TGGTGTTGTTGGTGTCGTCTTGTTCTTGTTTGTGTTTTCTCGGAGTCACCTAGTGCAG	15900 fluorescence intensity (a.u.)
GGATGGGTTATATCTAGTATTGTGGTTGGGACTGCCTATACGGAGTCACCTAGTGCAG	11100 fluorescence intensity (a.u.)
GGCGGGAGGCGCGGGCGGCGAGGTGCTCCTCTTCTCTCTCCGGAGTCACCTAGTGCAG	9060 fluorescence intensity (a.u.)
GCTCTCTCTCTCTCTCTCTCTCGCTGTCTCTCTCCCTCCCCGGAGTCACCTAGTGCAG	9110 fluorescence intensity (a.u.)
GGCGCCGGCGCTAGCGCCCACGTCGGGGTTGGGGTTGGGGCGGAGTCACCTAGTGCAG	16600 fluorescence intensity (a.u.)
ACTTTGTCCACCCATTTTGTGTTGTCTCGTTGTTTCTATTCGGAGTCACCTAGTGCAG	17000 fluorescence intensity (a.u.)
GGGAGAGGTGGAGACCAGGAGGTGGGGTGGCGGAGGTCATCGGAGTCACCTAGTGCAG	14300 fluorescence intensity (a.u.)
CTGCCGCTCTGGTTCTCCAACTCTGCATACATATACCTCTCGGAGTCACCTAGTGCAG	12000 fluorescence intensity (a.u.)
CACCATTGACTTTTTAGCATATGTTTGACCGTTCGTCTTACGGAGTCACCTAGTGCAG	18200 fluorescence intensity (a.u.)
GGTTTCAAGAAAAGGAAAAGAAAAACTAAACGTAGTATAACGGAGTCACCTAGTGCAG	11300 fluorescence intensity (a.u.)
AAGGTTCGTTTCATTTTTTTTTACTTAATTAACTATTCCTCGGAGTCACCTAGTGCAG	8740 fluorescence intensity (a.u.)
CTCTCTCTGTTTCGGCCTCTCATACTCACTCCTCGGCTTCCGGAGTCACCTAGTGCAG	11100 fluorescence intensity (a.u.)
GTTTGACTTTTTTACTAGTCAAACTTATTTAAGTTTGACCCGGAGTCACCTAGTGCAG	17500 fluorescence intensity (a.u.)
TGGATTTGGCGGCGGCGGCGGCTTCGAGGGGAGGGGCTCTCGGAGTCACCTAGTGCAG	15300 fluorescence intensity (a.u.)

Sequence	binding signal
GAGCTGGGGTGGTGTTTGTTTGTGGGTGTGTTTGTGTGCTCGGAGTCACCTAGTGCAG	15900 fluorescence intensity (a.u.)
CGACGCGCCATCGCCTCGCCTCTCACCTACTGCCTCGTCCCGGAGTCACCTAGTGCAG	8820 fluorescence intensity (a.u.)
CTTTCCTGTACTATTTTACTGTCCGATTTACAACATGTGACGGAGTCACCTAGTGCAG	12900 fluorescence intensity (a.u.)
CCGCTCGTCTTCCACTGCAGCCCAGCTCCCGTTCTTTCAACGGAGTCACCTAGTGCAG	16500 fluorescence intensity (a.u.)
GATAGGGTTAGGGATGGATAGGGTTTCCTTGAGGGTAGTTCGGAGTCACCTAGTGCAG	16400 fluorescence intensity (a.u.)
GTAGGAGGAGGAGGAGGAGGTGGTGGTGGTGGTGGTGATGCGGAGTCACCTAGTGCAG	15100 fluorescence intensity (a.u.)
CTTCCTAACGTTCATATCTCTGTGTTTTTAGTGTGTCATACGGAGTCACCTAGTGCAG	9860 fluorescence intensity (a.u.)
GAGAGGAGGTGGTGGGAAGTGGCGGCTAGGGTTTGGGTGGCGGAGTCACCTAGTGCAG	11300 fluorescence intensity (a.u.)
CGGGAGGGCGAGAGGGTTTTCGGAGCGGGAGGGGAAGATGCGGAGTCACCTAGTGCAG	15200 fluorescence intensity (a.u.)
ATATGTTTAAAAAAGTCAACGGCGTCAAACATTTAGGGATCGGAGTCACCTAGTGCAG	18600 fluorescence intensity (a.u.)
AAAGCCTGTGGCCACATCTTATCTTTTCCATCCTTTGCATCGGAGTCACCTAGTGCAG	8040 fluorescence intensity (a.u.)
TGGATCTGGTGTGTTAGTTTGGATTTGTGTTTGTCCTTTTCGGAGTCACCTAGTGCAG	12600 fluorescence intensity (a.u.)
CTGTTGACTATCCATGCCATTTTTACCGATTAGTCTATCTCGGAGTCACCTAGTGCAG	13800 fluorescence intensity (a.u.)
CATTACTTTTTTGGTGGACTTGCAAAAACATGGGCATTTTCGGAGTCACCTAGTGCAG	8680 fluorescence intensity (a.u.)
TTTTGCTTATCATATCATATATTTTCTAAGCTTGATTTTTCGGAGTCACCTAGTGCAG	8050 fluorescence intensity (a.u.)
AATATTTTTTTTCTCAATCATTTCTTATCATTATTATTATCGGAGTCACCTAGTGCAG	8280 fluorescence intensity (a.u.)
TTAAATATTTGAGGGGTCGATATTTCTGGTATTGGTATTACGGAGTCACCTAGTGCAG	10500 fluorescence intensity (a.u.)
ATATATATATATATATATATATAGAGAGAGAGAGAGAGACCGGAGTCACCTAGTGCAG	8980 fluorescence intensity (a.u.)
GGGGTGTGTGTGCTCGGCTACTCCGGTGGGTCGGGTCTGGCGGAGTCACCTAGTGCAG	12700 fluorescence intensity (a.u.)
CTCTTCTCCTCCAAGGATGGGGAGGTGGGGATGGTGGGGACGGAGTCACCTAGTGCAG	19400 fluorescence intensity (a.u.)
GTACTCCCTCTGACCCTAAATATTTGACGTCGTTGACTTTCGGAGTCACCTAGTGCAG	16300 fluorescence intensity (a.u.)
GCCGTCTTTGCTTGATAGTCTTCGCCATGGGGACTTTGTCCGGAGTCACCTAGTGCAG	8210 fluorescence intensity (a.u.)
